GLP1R ag = agonists of human GLP-1 receptor; AID 624172; Potency, µM (doses to about 45.6 µM), hits mostly activators; HEK293 GLP-1R CRE-luciferase, luminescence, 4-6 h; cells express a hypersensitive GLP-1R form; hit rate 0.007% among 380,000; P43220
HEK293 tox = cytotoxicity in counter-screen for GLP-1R inverse agonists; hit rate 0.13% among 410,000; Potency, µM (doses to about 38.3 µM), most hits filed as inhibitors; HEK293 cAMP-luciferase reporter cells, luminescence, 24 h;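 further: loss of luciferase light is scored as toxicity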
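Compound-treated cells are incubated 24 hr at 37 deg C under 5% CO2 after a 12 hour attachment period, then luciferase detection reagent is added and luminescence is measured following 12 min at room temperature; lowered signal indicates toxicity.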
RORgamma inh = inhibitors of mouse ROR gamma transcriptional activity; hit rate 5.4% among 310,000; Potency, µM (doses to about 53.6 µM), hits mostly inhibitors; AID 2551; Drosophila S2 Gal4-RORgamma UAS-luciferase reporter, 20 h; further: nearly all actives have a fitted effect of over 60% in size
Target sequence (P51450 whole entry, looked up, the tested form may be a part): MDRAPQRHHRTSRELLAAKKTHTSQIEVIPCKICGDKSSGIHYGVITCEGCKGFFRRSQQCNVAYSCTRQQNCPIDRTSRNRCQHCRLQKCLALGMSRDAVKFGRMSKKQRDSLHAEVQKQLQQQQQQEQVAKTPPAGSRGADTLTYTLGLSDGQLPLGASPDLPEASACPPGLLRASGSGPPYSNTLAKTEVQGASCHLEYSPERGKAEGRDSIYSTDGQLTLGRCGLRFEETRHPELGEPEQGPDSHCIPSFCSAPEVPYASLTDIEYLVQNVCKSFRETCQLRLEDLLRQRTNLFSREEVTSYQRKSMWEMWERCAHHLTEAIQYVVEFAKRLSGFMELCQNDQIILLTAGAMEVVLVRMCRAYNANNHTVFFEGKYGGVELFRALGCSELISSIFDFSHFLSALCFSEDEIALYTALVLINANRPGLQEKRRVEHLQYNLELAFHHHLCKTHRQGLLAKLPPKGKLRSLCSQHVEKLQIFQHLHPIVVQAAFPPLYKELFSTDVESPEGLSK
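Luminescence from a UAS-regulated Photinus luciferase reporter in stably transfected Drosophila Schneider cells is measured; decreased signal marks ROR gamma inhibition. Fusion expression is induced by 700 uM copper sulfate for 20 hr.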
GLP-1R inv ag = GLP-1 receptor (human) inverse agonism | Potency, µM (highest dose often 38.3 µM), usual class: inhibitors | HEK293 GLP-1R CRE-luciferase, luminescence, 24 h; GLP-1R form is constitutively active | hit rate 1.6% among 410,000 | P43220; further: nearly all actives have a fitted effect of over 55% in size
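HEK293 cells stably co-expressing constitutively active GLP-1R and a cAMP-responsive luciferase reporter were seeded in DMEM with 10% Nu serum, given compounds after 12 h, and incubated 24 h at 37 deg C. Luminescence was then read.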
Gal4-VP16 FLuc = inhibits Gal4-VP16 luciferase reporter, ROR gamma counter-screen; Drosophila S2 Gal4-VP16 UAS-luciferase, luminescence, 20 h; Potency, µM (titrated, usually from 53.6 µM), usual class: inhibitors; hit rate 3.5% among 310,000; AID 2546;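 further: Gal4-VP16 expression switched on by copper sulfate through the metallothionein promoter; nearly all actives have a fitted effect of over 50% in size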
Numbers stand for hits; [ ] = dose if it differs, or a comment. Only some compounds are listed: those with a hit (about 5.9% of all), similar ones and a draw of the others. The call rests on the fitted dose curve; in most records, active means well fitted curve in the direction sought with a large enough effect; inconclusive means small, poorly fitted or top-dose-only effect, or another doubt; inactive means no such curve, though single readings can be large; an effect the other way counts as inactive or inconclusive.

What do the screens show for `Cc1ccc2nc(Nc3nc(=O)c4ccccc4n3C)nc(C)c2c1`?
RORgamma inh: 0.79µM; Gal4-VP16 FLuc: 1µM

Results for CCN(CC)c1ccc(NC(=O)C2CCN(S(=O)(=O)c3ccc4c(c3)oc(=O)n4C)CC2)c(C)c1 ?
GLP1R ag: inactive; HEK293 tox: inactive; GLP-1R inv ag: inactive

Results for CC(=O)Oc1ccc(N2C(=O)C3C(C2=O)C2(C)C=CC3(C)O2)cc1 (stereo not given) ?
RORgamma inh: 4µM; Gal4-VP16 FLuc: 4.5µM

Results for COc1ccc(CNC(=S)NCc2ccc(F)cc2)cc1OC ?
GLP1R ag: inactive; HEK293 tox: inactive; RORgamma inh: inactive; GLP-1R inv ag: inactive; Gal4-VP16 FLuc: inconclusive

What do the screens show for `COC(=O)c1ccccc1NC(=O)NCCc1c(C)nn(C)c1C`?
HEK293 tox: inactive; GLP-1R inv ag: inactive

Results for Cc1ccc(C(=O)CC(=O)COc2ccc(Cl)cc2)cc1 ?
GLP1R ag: inactive; HEK293 tox: inconclusive; RORgamma inh: 13µM; GLP-1R inv ag: inconclusive; Gal4-VP16 FLuc: 10µM

What do the screens show for `CC(=O)Nc1cccc(C2=CC(c3ccco3)n3ncnc3N2)c1` (stereo not given)?
RORgamma inh: 6.3µM; Gal4-VP16 FLuc: inactive

Results for Oc1cccc(-c2c3nc(c(-c4cccc(O)c4)c4ccc([nH]4)c(-c4cccc(O)c4)c4nc(c(-c5cccc(O)c5)c5ccc2[nH]5)CC4)C=C3)c1 ?
GLP1R ag: inactive

Results for C=C(C)CNC(=S)N/N=C/c1ccco1 ?
GLP1R ag: inactive; HEK293 tox: inconclusive; RORgamma inh: 0.562µM; GLP-1R inv ag: 4.47µM; Gal4-VP16 FLuc: 3.16µM

What do the screens show for `Cc1nonc1OCCNCc1c(C(=O)N(C)C)nc2ccc(Cl)cn12`?
GLP1R ag: inactive; HEK293 tox: inactive; RORgamma inh: 3.2µM; GLP-1R inv ag: inactive; Gal4-VP16 FLuc: 2.8µM

How did Cc1cc(OCC(=O)N2CCOCC2)ccc1NC(=O)c1ccccc1C do in these assays?
GLP1R ag: inactive; HEK293 tox: inactive; RORgamma inh: 10µM; GLP-1R inv ag: inactive; Gal4-VP16 FLuc: inconclusive

Results for CCOC(=O)[C@]12CCC=C1N(Cc1ccc(Cl)cc1Cl)C(=O)[C@H](CC(=O)NCc1cccc(C(F)(F)F)c1)C2 ?
GLP1R ag: inactive; HEK293 tox: inactive; GLP-1R inv ag: 11µM

Results for C=CCn1c(-c2c[nH]c3ccccc23)n[nH]c1=S ?
GLP1R ag: inactive; HEK293 tox: inactive; RORgamma inh: inactive[10 µM]; GLP-1R inv ag: inactive; Gal4-VP16 FLuc: inconclusive

How did CCCCC/C=C\C/C=C\C/C=C\C=C\C(=O)CCCC(=O)O do in these assays?
RORgamma inh: inactive; Gal4-VP16 FLuc: inactive

How did COc1cc(NC(=S)NC(=O)c2cc(C)cc(C)c2)ccc1NC(=O)c1cccs1 do in these assays?
GLP1R ag: inactive; HEK293 tox: inactive; RORgamma inh: 2µM; GLP-1R inv ag: inactive; Gal4-VP16 FLuc: 1.78µM

What do the screens show for `COc1ccc(-c2csc(NC(=S)NC(=O)c3ccc4ccccc4c3)n2)cc1OC`?
GLP1R ag: inactive; HEK293 tox: inactive; RORgamma inh: 2µM; GLP-1R inv ag: inactive; Gal4-VP16 FLuc: inconclusive

Results for C[C@@H]1C(=O)O[C@H]2[C@H](O)[C@@]34[C@H]5CC(C(C)(C)C)[C@]36[C@H](OC(=O)[C@H]6O)O[C@]4(C(=O)O5)[C@@]12O (stereo not given in full) ?
RORgamma inh: inactive; Gal4-VP16 FLuc: inactive

What do the screens show for `COc1cc(/C=N/NC(=O)c2ccc(N)cc2)ccc1OC(=O)c1cccc(C)c1`?
GLP1R ag: inactive; HEK293 tox: inactive; RORgamma inh: inactive; GLP-1R inv ag: inconclusive; Gal4-VP16 FLuc: inactive

How did CC(=O)c1c(O)cc(O)cc1CC(=O)O do in these assays?
GLP1R ag: inactive; HEK293 tox: inactive; RORgamma inh: inactive; GLP-1R inv ag: inactive; Gal4-VP16 FLuc: inactive

What do the screens show for `Cc1cc([N+](=O)[O-])ccc1NC(=S)NC(=O)C(c1ccccc1)c1ccccc1`?
GLP1R ag: inactive; HEK293 tox: inconclusive; RORgamma inh: 7.9µM; GLP-1R inv ag: 10µM; Gal4-VP16 FLuc: 10µM

Results for C/C(=N\Nc1nc(C(C)(C)C)cs1)c1ccc(O)cc1 ?
GLP1R ag: inactive; HEK293 tox: inactive; RORgamma inh: inconclusive; GLP-1R inv ag: inconclusive; Gal4-VP16 FLuc: 10µM

How did O=C(NCCc1csc(-c2cccc(F)c2)n1)C(=O)Nc1cc(F)ccc1F do in these assays?
HEK293 tox: inactive; GLP-1R inv ag: inactive

What do the screens show for `Cc1ccc(-c2nnc3ccccc3c2C(=O)Nc2ccccc2F)cc1`?
HEK293 tox: inactive; GLP-1R inv ag: inactive

What do the screens show for `NCCCCCCN`?
RORgamma inh: inactive; Gal4-VP16 FLuc: inactive

Results for Cc1c(C)n(CC(O)CNc2ccccc2)c2ccccc12 (stereo not given) ?
GLP1R ag: inactive; HEK293 tox: inactive; RORgamma inh: inactive; GLP-1R inv ag: 10µM; Gal4-VP16 FLuc: inactive

How did COc1cccc(CNC(=O)CCc2nnc3n(CC(C)C)c(=O)c4ccccc4n23)c1 do in these assays?
HEK293 tox: inactive; GLP-1R inv ag: inactive

Results for Cc1ccc(S(=O)(=O)N(C)c2cccc3cccnc23)cc1 ?
RORgamma inh: inactive; Gal4-VP16 FLuc: inactive

What do the screens show for `O=C(NNC(=S)NC(=O)c1ccccc1)c1ccc([N+](=O)[O-])cc1`?
GLP1R ag: inactive; HEK293 tox: inactive; RORgamma inh: 3.5µM; GLP-1R inv ag: inactive; Gal4-VP16 FLuc: 1.4µM

What do the screens show for `COc1ccc(C(=O)C/C(=C\C(=O)c2ccc(C)cc2)c2ccccc2)cc1`?
GLP1R ag: inactive; HEK293 tox: inactive; RORgamma inh: inactive; GLP-1R inv ag: 4.5µM; Gal4-VP16 FLuc: inconclusive

Results for O=[N+]([O-])c1ccc(NC(c2ccccc2)c2ccc3cccnc3c2O)cc1 (stereo not given) ?
GLP1R ag: inactive; HEK293 tox: inactive; GLP-1R inv ag: inconclusive

How did COc1ccc(OC)c(Nc2c3ccccc3nc3ccccc23)c1 do in these assays?
GLP1R ag: inactive; HEK293 tox: inactive; RORgamma inh: inconclusive; GLP-1R inv ag: 11µM; Gal4-VP16 FLuc: inconclusive

What do the screens show for `COC(=O)[C@@H]1C[C@H]2CC[C@H](O)C[C@H]2N1Cc1c(F)cccc1Cl`?
RORgamma inh: inactive; Gal4-VP16 FLuc: inactive

What do the screens show for `O=C1CC(O)(c2ccccc2)C(c2ccccc2)=C1c1ccccc1` (stereo not given)?
GLP1R ag: inactive; HEK293 tox: inactive; RORgamma inh: inactive; GLP-1R inv ag: 10µM; Gal4-VP16 FLuc: inactive

How did Cc1nn(-c2ccccc2)c(Cl)c1/C=N/NC(=O)c1ccc(NS(=O)(=O)c2cccs2)cc1 do in these assays?
RORgamma inh: inactive; Gal4-VP16 FLuc: inactive

How did Cc1ccc(S(=O)(=O)N[C@H]2COC(=O)C/C=C\[C@@H](C)[C@H](NS(=O)(=O)c3ccc(C)cc3)COC(=O)C/C=C\[C@H]2C)cc1 do in these assays?
RORgamma inh: inactive[10 µM]; Gal4-VP16 FLuc: inactive[10 µM]

From PubChem BioAssay
